Screening results deposited in PubChem by National Center for Advancing Translational Sciences (NCATS).
HCMV inh: qHTS Assay for inhibitors of the human cytomegalovirus (HCMV); 410,000 compounds, 4.5% hits; AID 1259415, 2018; activity change, negative = inhibition, % at 57.5 µM; HFF cells, HCMV-luciferase reporter, 72 h; active compounds read low; in the data active = activity change below about -60%; inconclusive = no clear call, values can overlap the other calls; inactive = above about -39%
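HFF cells seeded 16 h at 37C, treated with compounds, infected with luciferase-reporter HCMV at MOI 1 PFU/cell; luciferase read at 72 h post infection, normalized to buffer-only and Salinomycin controls.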
MARV entry inh: qHTS for inhibitors of binding or entry into cells for Marburg Virus; Marburg virus pseudotyped entry inhibition, cell reporter; Potency, µM (doses to about 37.8 µM), most hits filed as inhibitors; 300,000 compounds, 1.8% hits; AID 540276, 2011; calls by dose curve; tested in HEK293 cells
Vaccinia mCherry: qHTS for Stage-Specific Inhibitors of Vaccinia Orthopoxvirus: mCherry Reporter Primary qHTS; Vaccinia virus mCherry reporter infection, fluorescence; Potency, µM (highest dose often 36.5 µM), most hits filed as inhibitors; 310,000 compounds, 0.63% hits; AID 720579, 2013; calls by dose curve; tested in A549 cells; also: nearly all actives have a fitted effect of over 35% in size
Lassa entry inh: qHTS for Inhibitors of binding or entry into cells for Lassa Virus | Lassa virus pseudotype entry inhibition, cell reporter | Potency, µM (highest dose often 37.9 µM), most hits filed as inhibitors | 300,000 compounds, 1.2% hits | AID 540256, 2011; calls by dose curve; tested in HEK293 cells; also: nearly all actives have a fitted effect of over 50% in size
FMDV inh: High Throughput Screening for Foot and Mouth Disease Virus Antivirals; FMDV antiviral cell-based qHTS; 410,000 compounds, 1.2% hits; Potency, µM (highest dose often 57.9 µM), hits mostly inhibitors; calls by dose curve; tested in HEK293T cells; also: read-out not given here; nearly all actives have a fitted effect of over 45% in size
Vaccinia Venus: qHTS for Stage-Specific Inhibitors of Vaccinia Orthopoxvirus: Venus Reporter Primary qHTS; 330,000 compounds, 0.46% hits; AID 720580, 2013; Vaccinia virus Venus reporter expression, fluorescence; Potency, µM (titrated, usually from 36.5 µM), actives largely listed as inhibitors; calls by dose curve; tested in A549 cells; also: nearly all actives have a fitted effect of over 30% in size
Numbers stand for hits; 0 = inactive; ? = inconclusive; - = no result given. A selection: hits, their analogues and other compounds. The true share with any hit is near 6.5%.

SMILES	HCMV inh	MARV entry inh	Vaccinia mCherry	Lassa entry inh	FMDV inh	Vaccinia Venus
O=C(C=Cc1cccnc1)c1ccccc1	0	13µM	0	?	32µM	0
CCn1nc(C)cc1C(=O)NCCN1Cc2ccccc2OC(c2ccccc2F)C1 (configuration not stated)	-	-	0	-	?	0
CCC1C(=O)NCCN1Cc1ccc2c(c1)CN(Cc1ccc(F)c(OC)c1)CCO2 (configuration not stated)	-	-	0	-	0	0
Cc1cccc(NC(=S)NC2CC3CCCC(C2)N3Cc2cccs2)c1 (configuration not stated)	0	1.64µM	?	?	-	?
COC(=O)C1CCN(Cc2ccc3c(c2)CN(C(=O)C2Cc4ccccc4O2)CCO3)CC1 (configuration not stated)	-	-	0	-	0	0
O=C(O)CCc1ccc(-c2ccc(Cl)cc2)n1-c1cccc(C(F)(F)F)c1	0	0	0	0	0	0
O=C(NCC1CCCO1)c1ccc(COc2ccc(F)cc2)o1 (configuration not stated)	0	0	0	?	-	0
N=c1c(C(=O)NCC2CCCO2)cc2c(=O)n3ccccc3nc2n1Cc1ccccc1Cl (configuration not stated)	-101	11µM	0	?	0	0
O=S(=O)(c1ccc(Cl)cc1)N1CCN(c2ccccn2)CC1	0	0	0	0	0	0
C=CC[C@@H](CC(=O)N[C@@H](CO)Cc1ccccc1)C(=O)N[C@@H](COC(=O)[C@@H](CC=C)CC(=O)OC(C)(C)C)Cc1c[nH]c2ccccc12	0	-	0	-	0	?
O=C(NCCn1cc(SCc2ccc(F)cc2)c2ccccc21)c1ccccc1F	-	?	?	0	28.2µM	0
O=Cc1ccc(/C=C2\C=Cc3ccccc32)cc1	-	-	0	-	-	0
COc1ccccc1NC(=O)CN1C(=O)C2(SCC(=O)N2c2ccc(C)c(C)c2)c2ccccc21 (configuration not stated)	-72	-	0	?	?	0
COc1ccc2nc(NC(=O)C3CCN(S(=O)(=O)c4cccs4)CC3)sc2c1	-97	?	?	15µM	14µM	?
C[C@H](CO)N1C[C@H](C)[C@H](CN(C)S(=O)(=O)c2ccc(Cl)cc2)OCc2ccccc2-c2c(n(C)c3ccccc23)C1=O	-67.9	-	?	-	0	?
O=C(NCCSCc1c(F)cccc1Cl)c1ccc(CN2CCOCC2)cc1	-63.1	0	0	0	?	0
Brc1ccc(N/N=C(/N=Nc2nn[nH]n2)c2ccccc2)cc1	-99.6	-	?	-	0	12.6µM
COc1cccc(-c2ccc(O)c(CNCc3cccc4ccccc34)c2)n1	-	-	0	-	0	0
Clc1nc(NCc2ccco2)c2[nH]cnc2n1	-	-	0	-	-	0
CCCCN(C(=O)CSc1nncn1-c1ccccc1)c1c(N)n(Cc2ccccc2)c(=O)[nH]c1=O	-62	0	-	0	0	-
COc1ccc(/C=N/NC(=O)CCOc2ccccc2C)cc1OC	-79.0	?	0	0	0	0
Cc1cccc(C)c1OCc1nc2ccccc2c(=O)n1/N=C/c1c[nH]c2ccccc12	0	?	?	2.5µM	?	?
N#C/C(=C\c1ccc(O)c([N+](=O)[O-])c1)C(=O)NCc1ccccc1	0	-	-	-	0	-
C=C(C)COc1ccc(-c2nc(N)ncc2-c2ccc(OC)c(OC)c2)c(O)c1	0	13µM	0	0	0	0
CCOc1ccc(C(=O)Cn2c(=O)n3nc(CCn4nc(C)cc4C)nc3c3cc(OC)c(OC)cc32)cc1	0	-	3.5µM	0	0	?
CCSc1ncc(Cl)c(C(=O)Nc2sc3c(c2C(=O)OC)CCCC3)n1	-	-	0	-	-	0
O=C(O)c1cccc(Nc2ccc3nonc3c2[N+](=O)[O-])c1	0	-	-	-	0	-
CC(=O)Nc1nonc1-c1nnc(SCc2cccc(Br)c2)n1C	0	0	0	0	0	0
CC(C)N1CCN(C(=O)c2ccc(OC3CCN(CCc4ccccc4)CC3)cc2)CC1	0	11µM	0	0	0	0
